eIF4H FP inh: human eIF4H binding inhibitors, primary screen, translation initiation inhibitor project, biochemical, uHTS, fluorescence polarization; Eukaryotic translation initiation factor 4H (Homo sapiens), Q15056; eIF4H fluorescence polarization binding assay; inhibition, % at 35 µM; hit rate 0.94% among 290,000;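 also: calls also rest on retests at 20 µM and on dose response follow-up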
PABP FP inh: PABP poly(A) RNA binding inhibitors, primary screen, biochemical, fluorescence polarization, uHTS; inhibition, % at 35 µM; hit rate 1% among 290,000;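 also: calls also rest on retests at 20 µM and on dose response follow-up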
PABP1 MLLE inh: inhibitors of PABP1 MLLE–PAM2 peptide binding, primary screen, biochemical, fluorescence polarization, FITC-PAM2, GST-MLLE; Polyadenylate-binding protein 1 (Homo sapiens), P11940; inhibition, % at 20 µM; hit rate 0.36% among 360,000; in the data active = inhibition above about 35%, passing the limit was not always enough
CendR NRP1 mod: modulators of CendR peptide binding to NRP-1, primary screen, biochemical, fluorescence polarization, uHTS; hit rate 0.85% among 360,000; Neuropilin-1 (Homo sapiens), O14786; FAM-RPARPAR peptide binding to NRP-1; AID 602438, 2012; inhibition, % at 25 µM;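 active = inhibition or corrected inhibition above about 18%, plus a signal ratio from 0.5 to 1.5, limit read from the data, passing the limit was not always enough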
Hits are given with their value; - = inactive; ? = inconclusive; . = no result given; + = active, no number; ! = a repeat was not active. Only some compounds are listed: those with a hit (about 2.1% of all), similar ones and a draw of the others. Unless noted, no rule for the calls is given here.

SMILES	eIF4H FP inh	PABP FP inh	PABP1 MLLE inh	CendR NRP1 mod
O=C(C[C@@H]1CC[C@H](NC(=O)Nc2ccc(F)cc2)[C@@H](CO)O1)NCc1cccc(F)c1	.	.	.	-
O=C(O)c1cccc(-n2cccc2/C=C2\NC(=O)N(Cc3ccc(F)cc3)C2=O)c1	-	54.8	-	-
O=C1c2ccc3c4c(ccc(c24)C(=O)N1CCCCO)C(=O)N(CCCCO)C3=O	?	-	64	-
CCOc1ccc(-n2c(SC)nc3c(c2=O)SCC3)cc1	-	-	-	-
CC(C)CN(CC(C)C)C(=O)c1cc(S(=O)(=O)N2CCCCC2)c[nH]1	-	-	-	-
CN(C(=O)c1cccc(NC(=O)Cc2cccc(NC(=O)C3CCN(C(=O)C4CCCCC4)CC3)c2)c1)C1CCC1	.	.	-	-
COc1ccc(C(CNC(=O)/C=C/c2c(Cl)nc3ccccn23)N(C)C)cc1 (stereo unspecified)	7.6	66.2	-	-
Cc1ccc(S(=O)(=O)c2c(N)n(/N=C/c3ccco3)c3nc4ccccc4nc23)cc1	69	94	-	-
O=C(O)c1cccc(NC(=S)NC(=O)c2cccc(OCc3ccccc3)c2)c1	-	-	40	-
CCOC(=O)c1c(NC(=S)Nc2ccc(Cl)cc2)sc(C)c1C	-	-	-	-
CC(C)CNc1oc(-c2ccccc2Cl)nc1C#N	-	-	-	26
CC1CN(C(=O)c2cccc(S(=O)(=O)NCc3ccccc3)c2)CC(C)O1 (stereo unspecified)	.	.	-	-
O=C(NC(=S)Nc1ccc(Br)c(Cl)c1)C1CC1	-	-	-	-
O=C(C1=C[C@H](c2ccc(C(F)(F)F)cc2)C[C@H](OCCCCO)O1)N1CCN(Cc2ccc3c(c2)OCO3)CC1	-	-	-	29
COc1ccc2c(c1)C(=O)N(Cc1ccccc1)C(=O)C2(C)C	-	-	-	-
CCCC[n+]1c(C)sc2cc(OC)ccc21	-	58.4	-	-
O=c1cc(Cc2ccccc2)[nH]c(=S)[nH]1	-	-	-	-
CCn1c(SCc2ccc(Cl)c(Cl)c2)nnc1C(C)NC(=O)c1ccc(OC)cc1 (stereo unspecified)	+	57	-	-
CCOc1ccccc1N(C(=O)c1snc(C(N)=O)c1N)C(CC)C(=O)NC1CCCC1 (stereo unspecified)	-	-	-	-
O=C(Nc1ccc(Cl)c(C(F)(F)F)c1)[C@@H]1CC=C[C@@H]2CCN(C3CC3)C(=O)[C@@H]21	.	.	-	24.3
CCOc1cc(/C=N/n2cnnc2)ccc1OCC(=O)Nc1ccccc1OC	-	-	-	20.0
CCOC(=O)c1c(-c2ccccc2)csc1NC(=O)C1CCCO1 (stereo unspecified)	-	-	39	-
CCN(CC)CCCNC(=O)C1c2ccccc2C(=O)N1Cc1ccc(C)cc1 (stereo unspecified)	-	-	-	18.8
CC(C)(C)OC(=O)NCCCC[C@H](NC(=O)c1[nH]cnc1C(=O)N[C@@H](Cc1ccccc1)C(=O)OCc1ccccc1)C(=O)OC(C)(C)C	.	.	-	-
Cc1ccc(S(=O)(=O)CCC(O)c2ccc(Cl)cc2)cc1 (stereo unspecified)	-	-	-	-
SMILES	eIF4H FP inh	PABP FP inh	PABP1 MLLE inh	CendR NRP1 mod
CNC(=O)Nc1ccccc1C(=O)NCc1ccccc1	-	-	-	27
CCNC(=O)C1(C)CCCN(C(=O)c2nc(C)oc2C)C1 (stereo unspecified)	.	.	-	24
Cc1ccc(Nc2nc(N)[nH]c(=O)c2N=O)cc1	?	39	-	-
CC(Oc1ccc(Cl)cc1)C(=O)N(C)CC(=O)Nc1ccc(N2CCOCC2)cc1 (stereo unspecified)	-	-	-	-
CCCOc1ccc(CCCN=C(N)N)cc1Cl	-	-	-	-
CC(=O)c1cccc(NC(=S)NC(=O)c2ccccc2Br)c1	-	-	36	-
CCOc1ccccc1NC(=O)CCS(=O)(=O)c1ccc(OC)cc1	-	?	-	-
CC1CC=C2C(C#N)=C(N)C(C#N)(C#N)C(c3cccs3)C2C1 (stereo unspecified)	122.8	123.8	-	-
COc1ccc(NS(=O)(=O)c2cccc(NC(=O)CCC(=O)c3cccs3)c2)cc1	-	-	-	-
CC1CN(C(=O)c2cccc(S(=O)(=O)Nc3ccc(Cl)cc3)c2)CC(C)O1 (stereo unspecified)	+	66	-	-
COc1ccc(S(=O)(=O)C(C#N)c2nc3ccccc3nc2N2CCCC(C)C2)cc1 (stereo unspecified)	-	-	-	-
COc1cc([N+](=O)[O-])ccc1NC(=O)CCCOc1cccc(C)c1	-	-	-	20
CCc1cc(C(=O)Cc2ccc(F)cc2)c(O)cc1O	-	-	-	-
O=C1/C(=C/C=C/c2ccco2)SC(=S)N1NS(=O)(=O)c1ccccc1	88.6	89.3	-	-
COc1cc(OC)cc(C(=O)c2c(C)c(C#N)c3ccccn23)c1	-	-	-	-
O=c1c2ccccc2[nH]c2ccc(O)cc12	91.9	68.3	-	-
Cc1nc(CSc2nsc(/C=C/N(C)C)c2C#N)cs1	?	-	-	-
O=c1c2ccccc2nc2n1C(CSc1ccccc1)CS2 (stereo unspecified)	-	-	-	-
CC1CCN(c2oc(-c3ccc(F)cc3)nc2C#N)CC1	-	-	-	-
C=Cc1c(C)c2cc3[nH]c(cc4nc(cc5nc(cc1[nH]2)C(C)=C5CCC(=O)O)C(CCC(=O)O)=C4C)c(C)c3C=C	.	.	-	20!
COc1ccc(OC)c(NC(=O)C2CC(=O)N(c3ccc(Br)cc3)C2)c1 (stereo unspecified)	-	-	-	26
COCc1cc(=O)[nH]c(=S)[nH]1	-	-	40	-
O=c1[nH]c2ccc(NC(=S)Nc3ccc(F)cc3)cc2[nH]1	-	-	-	-
CCC(C)[C@H](NC(=O)[C@H](Cc1ccccc1)n1c(=O)[nH]c2ccccc2c1=O)C(=O)NCC1CCC(C(=O)O)CC1 (stereo partly specified)	-	-	-	-
CCCCC1(C(=O)OCC)CC(CN2CCOCC2)OC1=O (stereo unspecified)	+	88	-	-
SMILES	eIF4H FP inh	PABP FP inh	PABP1 MLLE inh	CendR NRP1 mod
C=CCN1c2ccccc2[C@]23C[C@@H](C(=O)OC)N(C(=O)C4CCC4)C2=NC(C(=O)OC)=C(C(=O)OC)[C@H]13	-	-	-	25
Nc1ccc2nc(-c3ccccc3)c(-c3ccccc3)nc2c1	70	-	-	-
CSCCC(NC(N)=O)C(=O)Nc1ccc2ccccc2c1 (stereo unspecified)	-	-	-	-
Cc1ccccc1CNC(=O)c1ccc2sc([C@H]3C[C@H](O)[C@@H](CO)O3)nc2c1	.	.	-	-
COc1ccc(CNC(=O)CCNS(=O)(=O)c2ccc(Cl)cc2)cc1	-	-	-	28
O=C(NCCN1CCNC1=O)c1ccc2sc([C@@H]3O[C@H](CO)[C@H](O)[C@H](O)[C@H]3O)nc2c1	.	.	-	-
O=C(CN1C(=O)NC(Cc2c[nH]c3ccccc23)C1=O)Nc1ccc(F)cc1F (stereo unspecified)	.	.	-	-
O=C(Nc1ccc2c(c1)OCO2)c1cc(C2CCCN(C(=O)C3CCCCC3)C2)on1 (stereo unspecified)	.	.	-	-
CC(=O)Nc1ccc(SCCN2CC[C@@H](C(C)(C)C)CCC2=O)cc1	.	.	41.0	-
N#Cc1ccc(S(=O)(=O)N2CCN(CC(=O)Nc3ccccc3C(=O)NC3CC3)CC2)cc1	.	.	-	-

Screens as filed in PubChem.
